According to PubChem BioAssay (NCATS):
A number with no mark means an inactive call. Calls of active or inactive are those of the source. Calls follow the shape of the dose curve; as a rule, active = well fitted curve in the direction sought with a large enough effect; inactive = no such curve, though single readings can be large or run the other way.

biological target: Alpha-galactosidase (Coffea arabica) (UniProt Q42656); test: Counterscreen for Glucocerebrosidase Inhibitors: qHTS Assay for Coffee Bean alpha-Galactosidase at pH 5.9 (AID 998); conditions: coffee bean alpha-galactosidase enzyme assay; series mostly up to 76.9 µM; activity, negative = inhibition: at the top concentration;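 also: plate controls were uninhibited enzyme for no effect and no-enzyme basal signal for full effect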
Source text: NIH Chemical Genomics Center [NCGC]
NIH Molecular Libraries Screening Centers Network [MLSCN]
PI Name: Zheng, Wei [NIH]
Alpha-galactosidase is a homodimeric glycoprotein that hydrolyzes the terminal alpha-galactosyl moieties from glycolipids and glycoproteins. Deficiency of this enzyme results in Fabry Disease with progressive accumulation of globotriaosylceramide and other glycosphingolipids in vascular endothelial cells that causes renal failure, myocardial infarction and stroke, and premature death in patients. It has reported that the improper folding and trafficking of alpha-galactosidase resulted from the genetic mutations may account for a significant numbers of Fabry patients. […] We optimized this coffee bean alpha-galactosidase assay in 1536-well plate format as a counter-screen assay for identifying the selective small molecule inhibitors of other lysosomal enzymes.
NCGC Assay Protocol Summary:
This is a fluorogenic enzyme assay with 4-Methylumbelliferyl alpha-D-galactopyranoside as the substrate and green coffee bean […] (from Sigma-Aldrich) as the enzyme preparation. Upon the hydrolysis of this fluorogenic substrate, the resulting product, […]. 4-Methyllumbelliferone, can be excited at 365 nm and emits at 440 nm which can be detected by a standard fluorescence plate reader. Data were normalized to the controls for basal activity (without enzyme) and 100% activity (with enzyme). In the AC50 values were determined from concentration-response data modeled with the standard Hill equation.
Assay buffer: 50 mM citric acid, 0.005% Tween-20, pH 5.9. (pH 5.9 is an optimal condition for this enzyme assay.)
1536-well assay protocol for the coffee bean alpha-galactosidase:
(1) Add 2 ul/well of enzyme (2 nM final)
(2) Add 23 nL compounds in DMSO solution. The final titration was 0.7 nM to 77 uM.
(3) Add 1 ul of substrate (80 uM final)
(4) Incubate at room temperature for 20 min.
(5) Add 2 ul stop solution (1M NaOH and 1M Glycine mixture, pH 10)
(6) Detect the assay plate in a ViewLux plate reader (PerkinElmer) with Ex=365 nm and Em=440nm.
Keywords: Alpha-galactosidase, Fabry Disease, pharmacological chaperone, chaperone therapy, high throughput screening, alpha-galactosidase inhibitor, MLSMR, MLSCN, NIH Roadmap, qHTS and NCGC

Sequence of Alpha-galactosidase (Coffea arabica) (Q42656 whole entry, looked up): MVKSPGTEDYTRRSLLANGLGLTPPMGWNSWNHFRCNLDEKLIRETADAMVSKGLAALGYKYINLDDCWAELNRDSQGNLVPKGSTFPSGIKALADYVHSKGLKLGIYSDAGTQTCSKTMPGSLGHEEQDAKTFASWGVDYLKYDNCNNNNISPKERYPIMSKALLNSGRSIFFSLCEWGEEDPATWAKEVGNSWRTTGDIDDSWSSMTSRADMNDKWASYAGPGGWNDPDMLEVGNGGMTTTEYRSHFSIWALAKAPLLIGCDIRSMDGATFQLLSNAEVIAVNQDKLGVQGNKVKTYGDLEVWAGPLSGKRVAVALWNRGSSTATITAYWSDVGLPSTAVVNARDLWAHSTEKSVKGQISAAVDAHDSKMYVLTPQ

Question: How did the “activity, negative = inhibition” value turn out when N[C@H](C(=O)N[C@@H]1C(=O)N2C(C(=O)O)=C(Cl)CS[C@@H]12)c1ccccc1 was run?
Answer: 0.0245%

Question: How did the “activity, negative = inhibition” value turn out when CSC(N)=NCCC[C@@H](N)C(=O)O was run?
Answer: 1.11%

Question: How did the “activity, negative = inhibition” value turn out when N=C1Sc2ccccc2C2=NCCCN12 was run?
Answer: -0.643%

Question: Which “activity, negative = inhibition” value does the source give for O=c1cc(O)cc(/C=C\c2ccc(O)c(O)c2)o1 here?
Answer: -9.52%

Question: Which “activity, negative = inhibition” value does the source give for CCNC(=O)[C@@H]1O[C@@H](n2cnc3c(N)nc(NCCc4ccc(CCC(=O)O)cc4)nc32)[C@H](O)[C@@H]1O here?
Answer: -0.713%

Question: How did the “activity, negative = inhibition” value turn out when N[C@H](CCCC(=O)O)C(=O)O was run?
Answer: 3.56%

Question: With CC(N)=NCc1cccc(CN)c1 as the compound, how does the “activity, negative = inhibition” value read?
Answer: 0.131%

Question: How did the “activity, negative = inhibition” value turn out when C[C@@H](Cc1ccccc1)Nc1ncnc2c1ncn2[C@@H]1O[C@@H](CO)[C@H](O)[C@@H]1O was run?
Answer: -0.797%

Question: O=c1ccn([C@@H]2O[C@@H](COP(=O)(O)OP(=O)(O)O)[C@H](O)[C@@H]2O)c(=O)[nH]1 was tested. Which “activity, negative = inhibition” value did it give?
Answer: 1.08%

Question: O=C(/C=C\c1ccc(O)cc1)c1ccc(O)cc1O was tested. Which “activity, negative = inhibition” value did it give?
Answer: -6.71%

Question: How did the “activity, negative = inhibition” value turn out when C=C[C@H](N)CCC(=O)O was run?
Answer: -1.12%

Question: How did the “activity, negative = inhibition” value turn out when CCCCCCCCCCCCCCCCCCNC(=O)OC[C@@H](COP(=O)([O-])OCC[n+]1ccsc1)OC was run?
Answer: -2.05%

Question: How did the outcome turn out when CC1=C(\C=C/C(C)=C/C=C\C(C)=C\C(=O)O)C(C)(C)CCC1 was run?
Answer: inactive

Question: Which “activity, negative = inhibition” value does the source give for CN=C(NC#N)Nc1ccc(C2=NNC(=O)C[C@@H]2C)cc1 here?
Answer: 4.59%

Question: With CCCn1c(=O)c2[nH]c(-c3ccc(OCC(=O)Nc4ccc(C#N)cc4)cc3)nc2n(CCC)c1=O as the compound, how does the “activity, negative = inhibition” value read?
Answer: -1.56%

Question: With O=C(O)CCCC[C@H]1CCSS1 as the compound, how does the “activity, negative = inhibition” value read?
Answer: -2.03%

Question: Which “activity, negative = inhibition” value does the source give for Nc1nc2c(nc(Br)n2[C@@H]2O[C@H]3COP(=O)(O)O[C@@H]3[C@H]2O)c(=O)[nH]1 here?
Answer: 1.21%

Question: With c1ccc2c(c1)CCC[C@H]2C1=NCCN1 as the compound, how does the “activity, negative = inhibition” value read?
Answer: -0.344%

Question: Which “activity, negative = inhibition” value does the source give for CN1[C@@H](CC(=O)c2ccccc2)CCC[C@@H]1C[C@@H](O)c1ccccc1 here?
Answer: 1.27%

Question: How did the “activity, negative = inhibition” value turn out when C[C@@H]1O[C@@H](n2cc(F)c(=O)[nH]c2=O)[C@H](O)[C@@H]1O was run?
Answer: 4.94%

Question: CCCN(CCC)C(=O)[C@@H](CCC(=O)O)NC(=O)c1ccccc1 was tested. Which “activity, negative = inhibition” value did it give?
Answer: 0.644%

Question: For CCN(CC)CCC[C@H](C)Nc1c2ccc(Cl)cc2nc2ccc(OC)cc12, which “activity, negative = inhibition” value is on record?
Answer: -2.16%

Question: With C[C@@H](/C=C\c1cccc(Oc2ccc(F)cc2)c1)N(O)C(N)=O as the compound, how does the “activity, negative = inhibition” value read?
Answer: -1.89%

Question: Which “activity, negative = inhibition” value does the source give for Cc1ccc(C(=O)O[C@@H](C(=O)O)[C@@H](OC(=O)c2ccc(C)cc2)C(=O)O)cc1 (tested in a mixture with another compound) here?
Answer: 2.36%

Question: With NC(=NCCC[C@H](N)C(=O)O)NO as the compound, how does the “activity, negative = inhibition” value read?
Answer: -2.09%

Question: For CN1[C@@H]2CC(OC(=O)[C@@H](CO)c3ccccc3)C[C@H]1[C@H]1O[C@H]12 (stereo not given in full), which “activity, negative = inhibition” value is on record?
Answer: 3.75%

Question: Which “activity, negative = inhibition” value does the source give for CCCCCC[C@@H]([C@H](C)O)n1cnc2c(N)ncnc21 here?
Answer: 4.2%

Question: How did the “activity, negative = inhibition” value turn out when COC1=C(OC)C(=O)c2ccccc2C1=O was run?
Answer: -3.07%

Question: How did the “activity, negative = inhibition” value turn out when Oc1ccc([C@@H]2CNCCc3c2cc(O)c(O)c3Cl)cc1 was run?
Answer: -3.73%

Question: Which “activity, negative = inhibition” value does the source give for N[C@@H]1CCc2cc(O)c(O)cc2C1 here?
Answer: 2.34%

Question: With CCN(CC)CCC[C@H](C)Nc1ccnc2cc(Cl)ccc12 as the compound, how does the “activity, negative = inhibition” value read?
Answer: 1.2%

Question: For CCCN[C@@H](C)C(=O)Nc1ccccc1C, which “activity, negative = inhibition” value is on record?
Answer: 0.149%

Question: For NC(N)=Nc1ccc2[nH]c3c(c2c1)C[C@]1(O)[C@@H]2Cc4ccc(O)c5c4[C@]1(CCN2CC1CC1)[C@H]3O5, which “activity, negative = inhibition” value is on record?
Answer: -29.2%

Question: N[C@H](CCC(=O)N[C@H](CSN=O)C(=O)NCC(=O)O)C(=O)O was tested. Which “activity, negative = inhibition” value did it give?
Answer: -2.09%

Question: Which “activity, negative = inhibition” value does the source give for Cc1ccccc1CNc1ncnc2c1ncn2[C@@H]1O[C@@H](CO)[C@H](O)[C@@H]1O here?
Answer: 3.64%

Question: For COc1cc([C@H](O)CO)ccc1O, which “activity, negative = inhibition” value is on record?
Answer: 1.71%

Question: With CCCC[C@]1(C2CCCC2)Cc2cc(OCC(=O)O)c(Cl)c(Cl)c2C1=O as the compound, how does the “activity, negative = inhibition” value read?
Answer: -0.346%

Question: Which “activity, negative = inhibition” value does the source give for C[C@@H](CN1CCC(Cc2ccccc2)CC1)[C@H](O)c1ccc(O)cc1 here?
Answer: -2.88%

Question: Which “activity, negative = inhibition” value does the source give for CC(C)[C@@H]1NC(=O)[C@H](CCCCN)NC(=O)[C@H](Cc2c[nH]c3ccccc23)NC(=O)[C@H](Cc2ccc(O)cc2)NC(=O)[C@H](C)N(C)C(=O)[C@H](Cc2ccccc2)NC1=O here?
Answer: -0.162%

Question: Which “activity, negative = inhibition” value does the source give for O=C1O/C(=C\Br)CC[C@@H]1c1cccc2ccccc12 here?
Answer: 5.4%
